# Measurements taken from PMC12136788.
# Changes are numbered by the printed parent chain. Over roughly 24,000 sequences, “enrichment r” has its median near 0.99; the highest 2% begin near 3.7. What follows is part of a selection rich in the highest values, with near analogues and random picks from the rest.
# T1: UNK ZnF1-3 (human, UniProt Q9C0B0 31-174)
# T1 sequence: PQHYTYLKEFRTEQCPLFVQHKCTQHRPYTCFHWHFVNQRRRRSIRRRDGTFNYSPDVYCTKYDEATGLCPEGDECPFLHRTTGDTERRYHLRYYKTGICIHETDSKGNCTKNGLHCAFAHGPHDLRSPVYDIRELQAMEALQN
# B1: chr8:13020401:13020402:+_ENSMUSG00000031442_ENSMUST00000123811|mus_hu|FALSE|FALSE (ssRNA)
# RNA: GGGAGUUCUACAGUCCGACGAUCUGAUUCCGCACCCUGGAGGUCUGGCCAGUGACGGCUACAAGCCGCUGGGAGGGUAGCGUGAGGGGAAUGCAGCCACGCCUGCCUCCACUGUGCUGGGGCUGGGAACCGUGAGGCUGUGAGCAACAGAGGAUUGAGCAUCA
# B2: chr9:4385736:4385737:+_ENSMUSG00000041124_ENSMUST00000047173|mus_hu|FALSE|FALSE (ssRNA)
# RNA: GGGAGUUCUACAGUCCGACGAUCAUAUUUUGGGUUGGAAAAUUCUUUACUGAGUGUGGGGGGGUGUUGAGGAGGUAUGCAUUGCACAGUAGCAACCUUUUCCCCACCCCAGUUUUGACAACCCAACAUGUCUCCAGACAUCACCAACAGAGGAUUGAGCAUCA
# B3: chr2:27535424:27535425:-_ENSG00000115204_ENST00000380044|hu_mus|FALSE|FALSE (ssRNA)
# RNA: GGGAGUUCUACAGUCCGACGAUCUUUGGCCCAAUUGUCCUGGGCUGACAUUCCAUUGAGUAUCCCGACCAGUGGGAGAAAGCAGCCUAGGAAACAUGGGGCAAAGCCCCCCUGAUCUAACAACAUCUUCUUCAGUGCAUGCACCAACAGAGGAUUGAGCAUCA
# B4: chr2:17897474:17897475:-_ENSG00000163029_ENST00000351948|hu_mus|FALSE|FALSE (ssRNA)
# RNA: GGGAGUUCUACAGUCCGACGAUCUAUUGCUUCCAGAAGAGCUGGAACAUGAGGACCAAAUCUUUUUAGUCGAUCAGUUUUACUAUCUUUCAGUUCUUUCAAUUGUCUCUGAUUAUAGUUGAGUGCAUGUCUCACUUCUAUAUCCAACAGAGGAUUGAGCAUCA
# B5: 8890394_8891644_3383_CDS_ENSG00000134313_ENST00000427284|human|control|control (ssRNA)
# RNA: GGGAGUUCUACAGUCCGACGAUCACCCUCAUGUAGAGGGAGCGGGGGGUACGCCAGUCCUCCAAUACUGAUCUGCUCUCUGGCAGCACGAACAUCUGCAAUAAUUUCCCGUAGUUUGGGAUCUAGGUUUACAGUGCAUGGCAACAACAGAGGAUUGAGCAUCA
# B6: chr4:2840174:2840175:+_ENSG00000087266_ENST00000503393|hu_hu|motif|central (ssRNA)
# RNA: GGGAGUUCUACAGUCCGACGAUCGAACUACGAUACAGCCAAACAAUGGAAGUUUUUAGCAAUGAACAUGCACAAACGGUACGGCGCACAGCAACAUGAAUAAAUCUCACAGACAUAAUAACGAGCCAAAGAAGCCAGCUGCCACAACAGAGGAUUGAGCAUCA
# B7: chr17:56552419:56552420:-_ENSMUSG00000013236_ENSMUST00000086828|mus_mus|mus_mus_mus_hu_False|28_38 (ssRNA)
# RNA: GGGAGUUCUACAGUCCGACGAUCAAAAAAUACACUAUUUAAAAAAAAUGAAAUGUCACGGGAUACAGUUACACUGAGAGUUUUAAAAGAAAGCUGGAAAAAAAAUGUUGCCAAAAGUCCCCAGGCUGCAGAGCGGGGAGGAGCCAACAGAGGAUUGAGCAUCA
# B8: chr17:56552419:56552420:-_ENSMUSG00000013236_ENSMUST00000086828|mus_mus|mus_mus_mus_hu_False|18_38 (ssRNA)
# RNA: GGGAGUUCUACAGUCCGACGAUCAAAAAAUACACUAUUUAAAAAAAAUGAAAUGUCACGGGAUACAGUUACACUGAGAGUUUUAAAAGAAAGCUGGAAAAAAAAUGCAGCCCAGUGGCAGGCAGGGGCAGAGCGGGGAGGAGCCAACAGAGGAUUGAGCAUCA
# B9: chr17:56552419:56552420:-_ENSMUSG00000013236_ENSMUST00000086828|mus_mus|mus_mus_mus_hu_False|8_38 (ssRNA)
# RNA: GGGAGUUCUACAGUCCGACGAUCAAAAAAUACACUAUUUAAAAAAAAUGAAAUGUCACGGGAUACAGUUACACUGAGAGUUUUAAAAGAAAGCUGGAAAAAAAAUGCAGCCCAGUGUCCCCAGGCUGAGUGCGGAAGAGGAGCCAACAGAGGAUUGAGCAUCA
# B10: chr17:56552419:56552420:-_ENSMUSG00000013236_ENSMUST00000086828|mus_mus|mus_mus_mus_hu_False|38_48 (ssRNA)
# RNA: B7 RNA with G88A, G92A, C93U, U94A, G95A, U107C, U108A, A112C, A114G, A115U
# B11: chr2:61719535:61719536:-_ENSG00000082898_ENST00000401558|hu_mus|FALSE|FALSE (ssRNA)
# RNA: GGGAGUUCUACAGUCCGACGAUCGUUUACUACUGUCUUCAAAAAUUUCCAGUGUGCUCUCAAAAAUCUUGGGUAUUGACCUACUAUGUACAUGAUAUUCGAUGCAAUAAUAGCUUUAUUAUCUUUGCCUCUUUUCUGCUCACACAACAGAGGAUUGAGCAUCA
# B12: chr2:48026839:48026840:+_ENSG00000116062_ENST00000540021|hu_hu|hu_hu_hu_mus_False|38_78 (ssRNA)
# RNA: GGGAGUUCUACAGUCCGACGAUCAUAGUGAGCCACUAGCGUCCUAAAUCUGGAACAAUGGCGAUCAUCCGAAAACUGGCCGAUGAAAAACUUGCCCAGUGAAGUAUCCACAAAGCAAACACCAUACACACGAGUGUGACCAGACAACAGAGGAUUGAGCAUCA
# B13: chr1:180251914:180251915:+_ENSMUSG00000026500_ENSMUST00000027781|mus_hu|FALSE|FALSE (ssRNA)
# RNA: GGGAGUUCUACAGUCCGACGAUCAGAUCCUAAUGAACCAUACAAUAUUGAAUGCCGGGCGCAGGGAGUAUUUUCAACAUCUAAAAAUCCUAGGAGCUUAAGGGACUUCCAAUAUGAUAAAUGUAACGACGUACAAGAUGCCUUCAACAGAGGAUUGAGCAUCA
# B14: 106713800_106713920_1116_CDS_ENSMUSG00000018363_ENSMUST00000103067|mouse|control|control (ssRNA)
# RNA: GGGAGUUCUACAGUCCGACGAUCCCUGCUCAUGUAAUUUCUAUGUCGCUGGGACCUGACUCUUCUCUCUGCUAGUCUGGGGUCUGAAGAAUGUCCACACGUUGCACCAUUUGUUCCAGUAAUUGGAGUAUUCUCAUCCACAAACAACAGAGGAUUGAGCAUCA
# Target: T1, UNK ZnF1-3
# Experiment: nsRBNS (natural sequence RNA bind-n-seq); RBNS binding buffer (assumed for nsRBNS): 25 mM Tris pH 7.5, 150 mM KCl, 3 mM MgCl2, 0.01% Triton X-100, 500 ug/ml BSA, 20 U/ml SUPERase-In, 4 C; UNK is unkempt and MSI1 is Musashi-1; names of the RNAs are library labels; protein concentration not given here; high values mean tight binding
row,Binder,binding signal
1,B1,1.36 enrichment R
2,B2,0.462 enrichment R
3,B3,0.82 enrichment R
4,B4,0.468 enrichment R
5,B5,0.796 enrichment R
6,B6,2.12 enrichment R
7,B7,5.83 enrichment R
8,B8,5.96 enrichment R
9,B9,6.02 enrichment R
10,B10,12.3 enrichment R
11,B11,0.747 enrichment R
12,B12,1.33 enrichment R
13,B13,1.57 enrichment R
14,B14,0.982 enrichment R
